Among all 2,200 compounds or so, about 1,300 (59%) were called active. How the calls were made is not given here. The set was probably picked from earlier hits. These entries were drawn from the full list. Entries with a potency or affinity are not part of this list.
Assay: human monocytic cell viability reduction – S. typhimurium screen hits, cytotoxicity control for Salmonella PhoP regulon inhibitors, dose response (AID 2253)
Details: THP-1 viability, CellTiter-Glo luminescence, 72 h; series mostly up to 50 µM

Compound | outcome
Cc1ccc(NC2CC(=O)N(Cc3ccccc3)C2=O)cc1 (centres undefined) | inactive
CCN1C(=O)/C(=C/N2CC(C)CC(C)C2)SC1=S (centres undefined) | inactive
CCc1ccc(NC(=O)c2noc3c2CCc2ccccc2-3)cc1 | inactive
Cc1ccc(N2C(=O)CC(n3ccnc3)C2=O)cc1C (centres undefined) | inactive
COc1ccc2cc(C)c3nnc(SCC(=O)Nc4nc(-c5ccccc5)cs4)n3c2c1 | inactive
CN(C)CC(=O)Nc1nc(-c2ccccc2)cs1 | inactive
CS(=O)(=O)c1ccc([C@@H](O)[C@@H](CO)NC(=O)C(Cl)Cl)cc1 | inactive
CCOCc1nnc(NC(=O)COC)s1 | inactive
CC(NC(=O)CSc1nc2c(cc1C#N)CN(C)CC2)c1ccccc1 (centres undefined) | inactive
COc1cccc(C=NCCNC(=O)c2nonc2N)c1O | inactive
O=C1CCc2cc(S(=O)(=O)N3CCN(c4cccc(Cl)c4)CC3)ccc2N1 | inactive
CCN(CC)c1ccc(/C=C(\C#N)C(=O)NCc2ccco2)cc1 | inactive
CCOC(=O)C1CCCN(S(=O)(=O)c2ccc(Br)c(OC)c2)C1 (centres undefined) | inactive
CCn1cc(C(=O)O)c(=O)c2cc(F)c(N3CCN(C(=S)Nc4ccc(OC)cc4)CC3)cc21 | inactive
C/C(Nc1ccc(F)cc1)=C(/C#N)C(N)=O | inactive
Cc1cc(-c2c(C)n([O-])c(C)c(C)[n+]2=O)ccc1F | inactive
CCC(Sc1ncccc1C(=O)OC(C)C)C(=O)N1CCOCC1 (centres undefined) | inactive
Cc1cc(NC(=O)c2cnn3cccnc23)no1 | inactive
CCn1cc(C(=O)NCCCO)c(=O)c2cc(F)c(N3CCN(C)CC3)cc21 | inactive
O=c1[nH]c(CSc2nnc(NCCCN3CCOCC3)s2)nc2cc(Cl)ccc12 | inactive
C=CC#CC[N+]1(CC#Cc2ccccc2)CCOCC1 | inactive
CN1CCCC(OC(=O)c2ccc(Cl)cc2)C1 (centres undefined) | inactive
O=C(O)/C=C/C(=O)Nc1cccc(C(F)(F)F)c1 | inactive

Compound | outcome
FC(F)(F)c1cccc(NC(=S)NCCN2CCOCC2)c1 | inactive
c1ccc(-c2nnc(SCCC3OCCCO3)o2)cc1 | inactive
Cc1cc(-c2csc(NC(=O)c3ccc(C#N)cc3)n2)c(C)n1Cc1ccco1 | inactive
Cc1ccc(CNC(=O)C2CCCN(S(=O)(=O)c3c(C)noc3C)C2)cc1 (centres undefined) | inactive
Cc1cccc(-n2c(N)cc(=O)[nH]c2=S)c1C | inactive
Cc1cc(C)c(NC(=O)c2cn3c4c(c(N5CCN(C)CC5)c(F)cc4c2=O)OCC3C)c(C)c1 (centres undefined) | inactive
Cc1ccc(N2C(=O)CC(Nc3ccccc3)C2=O)cc1 (centres undefined) | inactive
CC1(C)CC(=O)C(C(=O)/C=C/NCCc2ccccc2)C(=O)C1 | inactive
COc1cc(C2C(C(=O)c3ccc(C)o3)=C(O)C(=O)N2CCc2ccccc2)ccc1O (centres undefined) | inactive
O=c1[nH]c(CN2CCCCC2)nc2ccccc12 | inactive
c1ccc(COc2cccc(CN3CCN(c4ccccn4)CC3)c2)cc1 | inactive
CCCC(=O)c1c[nH]c(C(=O)NCCCN2CCOCC2)c1 | inactive
CCOc1ccc(S(=O)(=O)NNC(=S)Nc2ccc(Br)cc2)cc1 | inactive
O=C(CSc1nc2ccccc2o1)Nc1ccc(N2CCOCC2)cc1 | inactive
O=C(CSc1nc2ccccc2o1)Nc1ccc(N2CCOCC2)c(Cl)c1 | inactive
CCCCC(=O)NCCNC(=O)c1cc(OCC(F)(F)F)ccc1OCC(F)(F)F | inactive
COc1ccc(-c2ccc(-c3noc(-c4cccs4)n3)c(OC)n2)cc1 | inactive
Cc1noc(C)c1CSc1nc2ccccc2nc1NS(=O)(=O)c1ccc(Cl)cc1 | inactive
Fc1cccc(NCc2cn3ccccc3n2)c1 | inactive
COc1ccc(CN2C(=O)Cc3c2nc(N)c2c(N)nc(N4CCCCC4)c(C#N)c32)cc1 | inactive
CCn1cc(C(=O)O)c(=O)c2cc(F)c(N3CCN(C(=S)NC(=O)c4ccccc4)CC3)cc21 | inactive
CCn1cc(C(=O)O)c(=O)c2cc(F)c(N3CCN(C(=S)NC(=O)c4ccccc4F)CC3)cc21 | inactive
CCCNC(=O)c1cn(CC)c2cc(N3CCN(C)CC3)c(F)cc2c1=O | inactive

Compound | outcome
CCCCNC(=O)c1cn(CC)c2cc(N3CCN(C)CC3)c(F)cc2c1=O | inactive
N#C/C=C(/N)c1ccc(Br)cc1 | inactive
Oc1ccccc1-c1nc(/C=C/c2ccccc2)nn1-c1ccccc1 | inactive
CCn1cc(C(=O)O)c(=O)c2cnc(N3CCNCC3)nc21 | inactive
N#Cc1c(N)n[nH]c1-c1cc2c([nH]1)CCCC2 | inactive
O=C(CSc1ccc(Cl)cc1)Nc1ccccc1N1CCN(C(=O)c2ccc(Cl)cc2)CC1 | inactive
O=C(CCN1C(=O)C2C3C=CC(C3)C2C1=O)N1CCN(c2cccc(Cl)c2)CC1 (centres undefined) | inactive
CN(C(=O)c1cccc(C#N)c1)c1nnc(-c2cnccn2)s1 | inactive
NC(=O)N1OCC2COc3ccc4ccccc4c3C21 (centres undefined) | inactive
COc1c(N2CCN[C@H](C)C2)c(F)cc2c(=O)c(C(=O)O)cn(C3CC3)c12 | inactive
COC(=O)c1sccc1NC(=O)c1csc2c1CCCC2 | inactive
COc1cc(C2Nc3cccc4cccc(c34)N2)cc(OC)c1OC(C)=O | inactive
CC(=O)Oc1c2occc2cc2ccc(=O)oc12 | inactive
CCOc1ccc2nc(COC(=O)c3ccco3)c(C(C)=O)[n+]([O-])c2c1 | inactive
CC1=CC(C)(C)n2c(O)c(C3=NC(=S)NC3=O)c3cc(OC(=O)c4cccc5ccccc45)cc1c32 | inactive
Cc1nc(-c2ccccn2)sc1C(=O)Nc1ccc(F)cc1F | inactive
COC(=O)c1cn(C(=O)c2cccs2)c2ccccc12 | inactive
Cc1c(NS(=O)(=O)c2ccccc2)c(=O)n(-c2ccccc2)n1C | inactive
Cc1cc2cc(CNS(=O)(=O)c3ccc4ccccc4c3)ccc2n1C | inactive
C=CCSc1ncnc2sc(C)c(C)c12 | inactive
c1ccn2c(CNc3ncnc4sccc34)nnc2c1 | inactive
N/C(=N\OC(=O)c1cccs1)C1(c2ccc(Cl)cc2Cl)CC1 | inactive
COc1ccc(C(C)=O)c2c(O)cccc12 | inactive

Compound | outcome
Cc1ccc(S(=O)(=O)NNC(=O)c2ccc(O)cc2)cc1 | inactive
Cc1ccc(C2NNC(=O)C2NC(=O)c2ccccc2)cc1 (centres undefined) | inactive
Nc1nnc(-c2cccc(Cl)c2Cl)c(N)n1 | inactive
CCn1cc(C(=O)O)c(=O)c2cc3c(cc21)OCO3 | inactive
CCCn1c(N)c(C(=O)COC(=O)c2c(C)noc2C)c(=O)n(C)c1=O | inactive
Cc1ccccc1-n1c(=O)c2ccccc2n2cnnc12 | inactive
Cc1cc(C(=O)COC(=O)CNC(=O)c2ccco2)c(C)n1Cc1ccco1 | inactive
O=C(O)Cn1cc(C(=O)c2ccco2)c2ccccc21 | inactive
COc1ccc(N2CCN(C(=O)C3CCCO3)CC2)cc1 (centres undefined) | inactive
Cc1ccc(C)n1-c1cccc(N)c1 | inactive
N/C(=N\OC(=O)c1ccc(F)cc1)c1nonc1N | inactive
CC(=O)N/N=C/c1ccc(OCCOc2ccc(Br)cc2)cc1 | inactive
Cc1cc(C(=O)N/N=C/c2ccc[nH]2)no1 | inactive
CCOC(=O)C1=C(C)N(CCO)C(=O)NC1c1cccc(O)c1 (centres undefined) | inactive
Cc1cc(C)n(-c2ccc(C(=O)OCC(=O)Nc3ccc([N+](=O)[O-])cc3)cc2)n1 | inactive
C=CCNC(=O)CC(=O)N/N=C/c1ccc(C(=O)OC)cc1 | inactive
COc1ccc(OC)c(C(C(=O)NCc2ccco2)N(C(=O)Cn2nnc3ccccc32)C(C)C)c1 (centres undefined) | inactive
Cc1ccc(/C=N/NC(=O)Cn2cnc3ccccc32)o1 | inactive
O=C(C1CCN(C2CC(=O)N(Cc3ccccc3)C2=O)CC1)N1CCCCCC1 (centres undefined) | inactive
Cc1ccc(S(=O)(=O)N2C(=O)CCC2C(=O)N2CCN(C)CC2)cc1 (centres undefined) | inactive
CCn1cc(C(=O)NCCCN(C)C)c(=O)c2cc(F)c(N3CCN(C)CC3)cc21 | inactive
Cc1cccc(-n2nc3c(c2NC(=O)c2ccco2)CSC3)c1C | inactive
O=C(Nc1cccc(-c2cn3cccnc3n2)c1)c1ccco1 | inactive

Compound | outcome
CC(=O)Nc1ccc(-n2nnnc2SCC(=O)Nc2cccc(NC(=O)c3ccco3)c2)cc1 | inactive
O=C(NC1CCCCC1)n1c(=O)oc2ccc(Cl)cc21 | inactive
Cc1ccc(C(=O)N2CC3(C(C)C)CN(C(=O)c4ccc(C)cc4)CC(C(C)C)(C2)C3=O)cc1 | inactive
Cc1ccc(C(=O)C(OC(=O)COc2ccccc2C)c2ccccc2)cc1 (centres undefined) | inactive
COC(=O)c1cc(C#N)c(Oc2ccc(F)cc2)nc1C | inactive
Nc1nc(Nc2ccc(Cl)cc2)n[nH]1 | inactive
COC(=O)CSc1nc(SCc2ccccc2Cl)nc2c1CCCC2 | inactive
CCCCCNS(=O)(=O)c1cc(C)ccc1OC | inactive
CCCCn1nnnc1NCc1cc(OC)c(OC)cc1OC | inactive
COc1ccc(C(C)C)cc1S(=O)(=O)Nc1ccc(Cl)cn1 | inactive
C=CCNC(=O)C(=O)NN=C1CCN(C)CC1 | inactive
COc1ccc(N2CCN(C(=O)Nc3ccc(S(=O)(=O)N(C)C)cc3)CC2)cc1 | inactive
CCOCCCNC(=S)Nc1cc(C)cc(C)c1 | inactive
COc1cccc(-c2nc(-c3ccc(Br)o3)no2)c1 | inactive
COCCSc1ccccc1C(=O)NCC1CCCO1 (centres undefined) | inactive
COCCNC(=S)N(Cc1cccnc1)Cc1ccc(OC)c(OC)c1 | inactive
CC1=C(C(=O)Nc2cccnc2)C(c2ccccn2)n2nnnc2N1 (centres undefined) | inactive
CCOC(=O)C1=C(C)NC(=O)NC1c1ccsc1 (centres undefined) | inactive
CN1C(=O)CC(P(=O)(c2ccccc2)c2ccccc2)N(C)C1=O (centres undefined) | inactive
Cc1cn([C@H]2C[C@H](N=[N+]=[N-])[C@@H](CO)O2)c(=O)[nH]c1=O | inactive
COc1nsnc1NS(=O)(=O)c1ccc(NC(=S)NC(=O)c2ccncc2)cc1 | inactive
C#CC(C)(CC)NC(=O)c1cc(OC)c(OC)c(OC)c1 (centres undefined) | inactive
